{"source": "PubChem BioAssay AID1671193", "about": "(National Center for Advancing Translational Sciences (NCATS), 2021)", "note": "Among all 150,000 compounds or so, about 180 (0.12%) were called active. Inconclusive results (about 6%) are left out. Calls follow the shape of the dose curve; as a rule, active = well fitted cell-killing curve with a large enough effect; inconclusive = small, poorly fitted or top-dose-only effect, or effect the other way; inactive = flat fitted curve, though single readings scatter. The entries come from a sample that favours actives as a whole. Potency is read from the fitted curve at half-maximal effect."}
{"assay": "GF-AFC viability counterscreen for inhibitors of alpha-synuclein gene (SNCA) expression; also: nearly all actives have a fitted effect of over 30% in size", "conditions": "HEK-293-SNCA-luc viability, GF-AFC fluorescence, 24 h; series mostly up to 57.1 µM; activity change, negative = cytotoxicity: at the top concentration", "excerpt": "Assay Submitter (PI): Daniel R. Scoles Ph.D.\nDepartment of Neurology, University of Utah, Salt Lake City, Utah\nAccumulation of alpha-synuclein is a main underlying pathological feature of Parkinson's disease (PD) and alpha-synucleinopathies, for which lowering expression of the alpha-synuclein gene (SNCA) is a potential therapeutic avenue. Using a cell-based luciferase reporter of SNCA expression we performed a quantitative high throughput screen (qHTS) of 155,885 compounds in dose response. The screening assay was generated using genome editing to insert the luciferase gene downstream and in frame of the SNCA gene in HEK-293 cells (1). A viability counterscreen using GF-AFC was used to eliminate cytotoxic and false positive compounds. After in silico analysis (clustering, removal of frequent hitter nuisance chemotypes), inhibitor compounds from the primary screen were selected for follow up and re-tested at 11-doses in the SNCA-luc cells (luciferase and GF-AFC confirmation), and in CMV-luc expressing cell line to flag general transcriptional repressors.\nDescribed herein are the results of the GF-AFC viability counterscreen for SNCA inhibitors; inactivity (no decrease in fluorescence signal, not cytotoxic) is the desired output for this assay.\n1. Dansithong, W., Paul, S., Scoles, D. R., Pulst, S. M., and Huynh, D. P. (2015) Generation of SNCA Cell Models Using Zinc Finger Nuclease (ZFN) Technology for Efficient High-Throughput Drug Screening. PLoS ONE 10, e0136930.\nSEQUENCE No. (e.g., 1, 2, 3, etc.); […] (e.g., Cells, Incubation, Reagent, etc.); VALUE; DESCRIPTION\n1; Cells; 4 uL; Dispense 1500 HEK-293-SNCA-luc cells/well into Greiner 1536-well white / solid bottom tissue culture treated plate. The plate was covered with metal lids with gas-exchange holes.\n2; Incubate; 24 hours; Incubate at 37C, 5% CO2, 95% RH.\n3; Compounds; 23 nL; Compounds and controls were transferred via a Kalypsys Pin Tool (Wako USA) equipped with a 1536-slotted pin array. The plate was covered with metal lids with gas-exchange holes.\n4; Incubate; 24 hours; Incubate at 37C, 5% CO2, 95% RH.\n5; Dispense; 1 uL; Dispense Gly-Phe-7-amino-4-trifluoromethylcoumarin (GF-AFC, prepared at 125 uM in PBS) was added. The plate was covered with metal lids with gas-exchange holes.\n6; Incubate; 30 min; Incubate at 37C, 5% CO2.\n7; Detector; Fluorescence; Measure fluorescence with ViewLux microplate reader (PerkinElmer) equipped with 405/10 excitation and 540/25 emission filters.\n8; Dispense; 3 uL; Dispense ONE-Glo ([…]) lucifase detection reagent was added to each well. Plates were covered with metal lids with gas-exchange holes.\n9; Incubate; 15 min; Incubate at room temperature.\n10; Detector; Luminescence; Measure luminescence with ViewLux microplate reader (PerkinElmer) equipped with clear filters.\nNOTES (numbers refer to sequence above)\n1; HEK-293-SNCA-luc were cultured and suspended in phenol-red free DMEM (4.5 g/L glucose, 25 mM HEPES, cat #21063 (Thermo)).\n3; Compounds were added to the assay plate in an 11-point intra plate dose response, 1:3 titration in DMSO with a final concentration range of […]. Vehicle-only plates, with DMSO being pin-transferred to every well, were inserted at the beginning of screening runs to confirm expected assay performance. Activity was normalized to wells containing medium only (-100% activity, full inhibition) and SNCA-luc cells treated with DMSO vehicle control (0% activity), contained on the same plate as test samples.\n10; Signals were analyzed, and dose-response curves were fit using the Hill equation. Compounds in curve classes -1.1, -1.2, -2.1, -2.2 in the SNCA-luc assay were considered active. Compounds were eliminated from further consideration if also active (curve class -1.1, -1.2, -1.3, -1.4, -2.1, -2.2, -2.3, -2.4) in the GF-AFC cytotoxicity assay."}
{"smiles": "c1cn(-c2ccc(N3CCCCCC3)nc2)c(-c2cc3n(n2)CCCNC3)n1", "activity change, negative = cytotoxicity": "7.54% (inactive)"}
{"smiles": "CN1CCC2(CC1)Cc1ccccc1CN(C(=O)c1cccc(Cl)c1)C2", "activity change, negative = cytotoxicity": "10.6% (inactive)"}
{"smiles": "CC(C)C(=O)N1CCC2(CC1)OC(=O)N(Cc1ccccc1F)C2(C)c1ccccc1", "note": "(configuration not stated)", "activity change, negative = cytotoxicity": "7.41% [at 87.6 µM] (inactive)"}
{"smiles": "O[C@H]1[C@H](NCc2ccco2)[C@H]2CO[C@H](O2)[C@@H]1N1CCC(Cc2ccccc2)CC1", "activity change, negative = cytotoxicity": "4.17% [at 87.6 µM] (inactive)"}
{"smiles": "COc1ccc(-n2nc(C)c([C@@H]3C=C[C@@H](NC(=O)Nc4ccccc4)C3)c2C)cc1", "activity change, negative = cytotoxicity": "-21% [at 87.6 µM] (inactive)"}
{"smiles": "CC(C)Oc1ccc(CN2CCCC(COc3ccccc3C(=O)N3CCCC3)C2)cc1", "note": "(configuration not stated)", "activity change, negative = cytotoxicity": "-12.6% (inactive)"}
{"smiles": "O=C(NCc1ccccc1)[C@@H]1Cc2nc[nH]c2CN1Cc1cccc(OC(F)(F)F)c1", "activity change, negative = cytotoxicity": "-8.21% [at 87.6 µM] (inactive)"}
{"smiles": "COc1ccc(-n2c(=O)c(C(=O)Nc3ccccc3Cl)nc3cccnc32)cc1", "activity change, negative = cytotoxicity": "12.9% (inactive)"}
{"smiles": "CCCN(Cc1nccn1C)C(=O)c1ccccc1C1CCNC1", "note": "(configuration not stated)", "activity change, negative = cytotoxicity": "0.415% (inactive)"}
{"smiles": "Cc1ccc(CN2CCCCCNC(=O)[C@H]3C[C@H](C(=O)N4CCc5ccccc5C4)C[C@H]32)o1", "activity change, negative = cytotoxicity": "3.43% (inactive)"}
{"smiles": "CN(C(=O)CN1C(=O)NC2(CCOCC2)C1=O)c1ccccc1", "activity change, negative = cytotoxicity": "0.394% (inactive)"}
{"smiles": "COc1ccc(CNC[C@H]2O[C@H](Cc3cc(-c4ccc(OC)cc4)on3)CC[C@@H]2O)cc1", "activity change, negative = cytotoxicity": "3.22% (inactive)"}
{"smiles": "FC(F)(F)c1cccc(C2=NOC3(CCCN(Cc4ccccn4)C3)C2)c1", "note": "(configuration not stated)", "activity change, negative = cytotoxicity": "-9.31% (inactive)"}
{"smiles": "O=C(Nc1ccc(C(F)(F)F)cc1)C1=NO[C@@H]2CN(CCc3ccccc3)C[C@H]12", "activity change, negative = cytotoxicity": "4.72% [at 87.6 µM] (inactive)"}
{"smiles": "O=C(C1CCCC1)N1C[C@@H](CO)[C@H](c2ccncc2)C1", "Potency": "20 µM (active)"}
{"smiles": "Cc1c(C(F)(F)F)nc(-c2ccc(CN3CCNCC3)cc2)[nH]c1=O", "activity change, negative = cytotoxicity": "-0.179% (inactive)"}
{"smiles": "COc1ccc(-c2cc3c(nc2-c2ccccc2)nc(C(=O)NCCN(C)C)n3C)cc1OC", "activity change, negative = cytotoxicity": "-13.2% (inactive)"}
{"smiles": "Cc1cc(N2CCC3(CC2)CC(c2ccccc2)C(=O)N3C)ncn1", "note": "(configuration not stated)", "activity change, negative = cytotoxicity": "6.83% (inactive)"}
{"smiles": "Cc1ccc(NC(=O)c2nc(S(=O)(=O)Cc3cccc(C)c3)ncc2Cl)cc1", "Potency": "28.2 µM (active)"}
{"smiles": "Cc1ccc(OCc2nc(C3CCN(C(=O)Cc4cccc(F)c4)CC3)no2)cc1", "activity change, negative = cytotoxicity": "-5.46% (inactive)"}
{"smiles": "Cc1nc(N(C)C)ncc1C(=O)NC(C(=O)O)c1c(C)n[nH]c1C", "note": "(configuration not stated)", "activity change, negative = cytotoxicity": "-18% (inactive)"}
{"smiles": "CC1=C[C@@H](CNC(C)C)[C@H](C(C)C)C[C@H]1Cc1nnc(-c2ccncc2)o1", "activity change, negative = cytotoxicity": "-22.8% [at 87.6 µM] (inactive)"}
{"smiles": "FC(F)(F)c1ccc(CN2CCCC3(CC(c4ccccc4)=NO3)C2)cc1", "note": "(configuration not stated)", "activity change, negative = cytotoxicity": "-1.62% (inactive)"}
{"smiles": "CCCCS(=O)(=O)N1CCCC(Cn2c(C3CC3)nc3cccnc32)C1", "note": "(configuration not stated)", "activity change, negative = cytotoxicity": "-2.74% (inactive)"}
{"smiles": "Cc1ccc(S(=O)(=O)N2CCCN(C)c3ccccc32)cc1Cl", "activity change, negative = cytotoxicity": "-17.9% (inactive)"}
{"smiles": "COC(=O)[C@@H]1Cc2ncn(Cc3ccccc3)c2CN1C(=O)CC(C)(C)C", "activity change, negative = cytotoxicity": "-4.83% [at 87.6 µM] (inactive)"}
{"smiles": "COC(=O)[C@@H]1Cc2c([nH]c3ccccc23)[C@H]2C[C@@H](NCCN3CCOCC3)C[C@@H](c3ccccc3F)N21", "Potency": "28.2 µM (active)"}
{"smiles": "O=C(NCC1CC1)c1cn(C2CN(C(=O)C3CCOC3)C2)nn1", "note": "(configuration not stated)", "activity change, negative = cytotoxicity": "-3.5% (inactive)"}
{"smiles": "COc1nc2nc(CC3CC3)n(C)c2cc1-c1cccc(NC(C)=O)c1", "activity change, negative = cytotoxicity": "-14.5% [at 87.6 µM] (inactive)"}
{"smiles": "CC(CCc1ccccc1)NC(=O)CN1C(=O)NC(c2ccccc2Cl)C2=C1COC2=O", "note": "(configuration not stated)", "activity change, negative = cytotoxicity": "-0.822% (inactive)"}
{"smiles": "Cc1cccc(OCC2CCCN(c3ncncn3)C2)c1", "note": "(configuration not stated)", "activity change, negative = cytotoxicity": "2.2% (inactive)"}
{"smiles": "O=C(CCc1ccnc(N2CCCC2)c1)N1CCN(c2ccccc2)CC1", "activity change, negative = cytotoxicity": "0.0928% (inactive)"}
{"smiles": "COc1ccc(NC(=O)N[C@H]2[C@H](O)[C@@H](N3CCN(c4ccccc4)CC3)[C@@H]3OC[C@H]2O3)cc1", "activity change, negative = cytotoxicity": "-6.88% (inactive)"}
{"smiles": "COc1ccc(C(=O)N2C(C(=O)NCC(C)C)COC23CCN(C(=O)C2CCC2)CC3)cc1", "note": "(configuration not stated)", "activity change, negative = cytotoxicity": "4.16% (inactive)"}
{"smiles": "O=C(c1cccc(O)c1)N1CCNc2cnc(Nc3cccc(F)c3)nc2C1", "activity change, negative = cytotoxicity": "-14.6% [at 87.6 µM] (inactive)"}
{"smiles": "O=C(NCc1cccc(C(F)(F)F)c1)c1nn(CCOc2ccccc2)c2c1CNCC2", "activity change, negative = cytotoxicity": "-4.06% (inactive)"}
{"smiles": "CCCNC(=O)N1CCC2(CC1)CC(C(=O)N1CCOCC1)N(C)C2", "note": "(configuration not stated)", "activity change, negative = cytotoxicity": "-3.1% (inactive)"}
{"smiles": "O=C(Nc1ccc(Cl)cc1)NC1CCN(C(=O)c2ccc(-c3cncnc3)cc2)CC1", "activity change, negative = cytotoxicity": "0.645% [at 12.5 µM] (inactive)"}
{"smiles": "CN(C)c1cccc(-c2cnc(Nc3ccc(N4CCOCC4)cc3)c3c2CCO3)c1", "activity change, negative = cytotoxicity": "-24.4% [at 87.6 µM] (inactive)"}
{"smiles": "COCCOC1CN(C2CCN(S(=O)(=O)c3cccs3)CC2)C12CCCCC2", "note": "(configuration not stated)", "activity change, negative = cytotoxicity": "3.82% (inactive)"}
{"smiles": "CC1(CCCCc2ccccc2)COc2ccc(C(=O)N3CCNC(=O)C3)cc2N1", "note": "(configuration not stated)", "activity change, negative = cytotoxicity": "10.4% [at 87.6 µM] (inactive)"}
{"smiles": "CN(Cc1cccnc1)C1CN(C(=O)Nc2ccccc2F)C1", "activity change, negative = cytotoxicity": "-21% (inactive)"}
{"smiles": "Cc1ccc(CSc2oc(-c3cccs3)nc2S(=O)(=O)c2ccc(C)cc2)cc1", "activity change, negative = cytotoxicity": "9.59% (inactive)"}
{"smiles": "COc1ccc(C(=O)N2CCC3(CC2)N(c2ccccc2)C(=O)CS3(=O)=O)cc1F", "activity change, negative = cytotoxicity": "12.3% (inactive)"}
{"smiles": "CC(NC(=O)c1ccc(OC(F)(F)F)cc1)C(=O)N1CCN(c2ccccn2)CC1", "note": "(configuration not stated)", "activity change, negative = cytotoxicity": "3.19% (inactive)"}
{"smiles": "COc1cccc(CNC(=O)c2cc(-c3ccccc3)nc3c2cnn3C)c1", "activity change, negative = cytotoxicity": "5.25% (inactive)"}
{"smiles": "CCOC(=O)c1cccc(NC(=O)c2ccc3c(c2)N(C)C2CCCCN2C3=O)c1", "note": "(configuration not stated)", "activity change, negative = cytotoxicity": "4.91% [at 12.5 µM] (inactive)"}
{"smiles": "O=c1cc(-c2ccccn2)oc2c(-c3ccccc3F)nccc12", "activity change, negative = cytotoxicity": "-4.35% [at 87.6 µM] (inactive)"}
{"smiles": "CC(=O)NC[C@H]1COCc2nc3cc(NC(C)=O)ccc3n21", "activity change, negative = cytotoxicity": "-1.47% [at 87.6 µM] (inactive)"}
{"smiles": "O=C1[C@H]2CN(Cc3ccccc3F)C[C@H]2C(=O)N1CCN1CCc2ccccc2C1", "activity change, negative = cytotoxicity": "4.45% (inactive)"}
{"smiles": "O=C(c1cccc(C(F)(F)F)c1)N1C[C@@H](CO)[C@H](c2ccccn2)C1", "activity change, negative = cytotoxicity": "0.505% (inactive)"}
{"smiles": "Cc1ccccc1N(C)C1CN(C(=O)OC(C)(C)C)C1", "activity change, negative = cytotoxicity": "-2.58% [at 87.6 µM] (inactive)"}
{"smiles": "O=C(c1ccc2c(c1)OCO2)N1CCC2(CC1)NC(=O)N(c1ccccc1)N2", "activity change, negative = cytotoxicity": "-4.33% (inactive)"}
{"smiles": "O=C(c1ccc(C(F)(F)F)cc1)N1CCCC(C(=O)N2CCC(c3nc4ccncc4[nH]3)C2)C1", "note": "(configuration not stated)", "activity change, negative = cytotoxicity": "-6.6% (inactive)"}
{"smiles": "COc1ccccc1CN1Cc2cc(NC(=O)C3CCCC3)ccc2OC(C)C1=O", "note": "(configuration not stated)", "activity change, negative = cytotoxicity": "-3.41% (inactive)"}
{"smiles": "CC1=C[C@@H](CNS(C)(=O)=O)[C@H](C(C)C)C[C@H]1Cc1nnc(-c2ccncc2)o1", "activity change, negative = cytotoxicity": "-8.43% [at 87.6 µM] (inactive)"}
{"smiles": "O=c1c2nc(OCc3ccc(-n4cccn4)cc3)ccc2ncn1Cc1ccccc1", "activity change, negative = cytotoxicity": "-18.7% [at 87.6 µM] (inactive)"}
